Measurements reported in PubChem BioAssay (NCATS).
Records with an inconclusive call do not appear. Unmarked numbers belong to inactive results. The source made the active and inactive calls. Calls come from the whole dose curve; as a rule, active = well fitted inhibition curve with a large enough effect; inconclusive = small, poorly fitted or top-dose-only effect; inactive = flat fitted curve, though single readings scatter.
% is set by controls: 0 for no effect and ±100 for the full control effect.

The molecules below were run against Calcium and integrin-binding protein 1 (Homo sapiens) (UniProt Q99828) (assay: Primary qHTS for Identification of Calcium Integrin Binding Protein 1 (CIB1) Competitor (AID 1508620;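 note: GST tagged CIB1 binding a fluorescein labelled alphaIIb integrin peptide tracer; top concentration of the series differs between compounds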)). Conditions: CIB1-GST / FITC-alphaIIb peptide fluorescence polarization; series mostly up to 57.7 µM; activity change, negative = inhibition: at the top concentration.
Sequence of Calcium and integrin-binding protein 1 (Homo sapiens) (Q99828 whole entry, looked up): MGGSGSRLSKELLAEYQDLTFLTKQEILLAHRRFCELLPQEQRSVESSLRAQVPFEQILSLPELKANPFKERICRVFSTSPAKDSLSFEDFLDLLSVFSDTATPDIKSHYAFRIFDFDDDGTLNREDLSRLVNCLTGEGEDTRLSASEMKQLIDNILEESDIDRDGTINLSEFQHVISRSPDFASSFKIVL
Method in brief: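 Fluorescence polarization competition: CIB1-GST (1 uM final) preincubated with compound 15 min at room temperature, then FITC-labeled alphaIIb peptide (100 nM final) added for another 15 min. Polarization read at Ex 480/Em 540.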
For `Cc1nn(Cc2ccccc2Cl)c(C)c1CN(C)CC(O)COc1ccc(Cl)cc1` (stereo unspecified), the “activity change, negative = inhibition” value was -1.22%.
`CCC(=O)NCC[C@@H]1CCc2ccc3c(c21)CCO3` was tested, and the “activity change, negative = inhibition” value was -1.85%.
For `COc1c(C)cnc(Cn2cnc3c(Cl)nc(N)nc32)c1C`, the “activity change, negative = inhibition” value was 0.0012%.
`CCN(CC)CCCCNc1nc2cc(Cl)c(Cl)cc2nc1-c1ccc(-c2cccs2)s1` was tested, and the “activity change, negative = inhibition” value was -0.333%.
`N[C@@H](CC(=O)N1CCn2c(nnc2C(F)(F)F)C1)Cc1cc(F)c(F)cc1F` was tested, and the “activity change, negative = inhibition” value was 3.09%.
`O=C(O)c1nc(=O)[nH]c(=O)[nH]1` was tested, and the “activity change, negative = inhibition” value was 1.53% [at 30.2 µM].
For `O=C(c1ccc(C(=O)N2CCC(N3CCCC3)CC2)c(Nc2ccccc2)c1)N1CCC(N2CCCC2)CC1`, the Potency was “inactive”.
In the case of `Cc1ccc(C2=Nc3ccc(Cl)cc3OC2)cc1`, the “activity change, negative = inhibition” value is reported as -11.2%.
In the case of `CCn1c(-c2nonc2N)nc2cncc(CNC3CCNCC3)c21`, the Potency is reported as “inactive”.
`CN(C)CCN(Cc1ccc(Cl)cc1)c1ccccn1` was tested, and the “activity change, negative = inhibition” value was -2.59% [at 114 µM].
`NC1(C(=O)N[C@@H](CCO)c2ccc(Cl)cc2)CCN(c2ncnc3[nH]ccc23)CC1` was tested, and the Potency was “inactive”.
With `CN1CCN(c2cccc(Nc3nc4c(-c5ccc(S(C)(=O)=O)cc5)cccn4n3)c2)CC1` the Potency was “inactive”.
For `COC1CCC(C(=O)c2ccc3nc4c(cc3c2)CCCO4)CC1` (stereo unspecified), the “activity change, negative = inhibition” value was -1.09%.
For `CC[C@H](C=C[C@@H](C)[C@H]1CC[C@H]2[C@@H]3CC=C4C[C@@H](O)CC[C@]4(C)[C@@H]3CC[C@]12C)C(C)C`, the “activity change, negative = inhibition” value was 2.42% [at 30.2 µM].
With `CN(C)CCOc1cc(-c2cn[nH]c2)ccc1NC(=O)C1COc2ccccc2O1` (stereo unspecified) the Potency was “inactive”.
For `CN(C)c1nc(Cc2ccc(NC(=O)c3ccc(C(F)(F)F)cc3)cc2)nc(N(C)C)c1CC(=O)O`, the Potency was “inactive”.
